# Assay results published in PubChem BioAssay AID618 (Sanford-Burnham Center for Chemical Genomics, 2007).
# About 540 (0.62%) of roughly 87,000 compounds were called active. The rule behind the calls is not given here. Only a selection was taken, and actives are over-represented in it overall. Results with a measured potency or affinity are listed apart.
# Assay: inhibitors of MT1-MMP promoter transcription, cell-based, luciferase reporter, luminescence (AID 618);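 note: actives suppress MT1-MMP promoter-driven transcription so potencies describe inhibitors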
# Settings: MT1-MMP promoter luciferase reporter cells
row,SMILES,outcome
1,CC(C)Cc1nnc(NC(=O)CCN2C(=O)c3ccccc3C2=O)s1,inactive
2,COCCCN1C(=O)C(=O)/C(=C(/O)c2ccc(OC(C)C)cc2)C1c1ccncc1 (stereo unspecified),inactive
3,O=C(c1ccco1)N1CCN=C1SCc1ccc(F)cc1,inactive
4,Cc1oc2c(c1C(=O)Nc1cccc(C(=O)O)c1)CCCC2,inactive
5,O=C(Nc1ccccc1)c1cc2ccccc2o1,inactive
6,O=C(Cn1nnc(-c2ccc(Cl)cc2)n1)NC1CCN(Cc2ccccc2)CC1,inactive
7,C=CCOc1ccc2nc(NC(=O)OC)[nH]c2c1,active
8,CCN(CC)C(=O)N1CCn2c(nc3ccccc32)C1,inactive
9,CC(C)(C)C1CCc2c(sc(NC(=O)CSc3ncn[nH]3)c2C#N)C1 (stereo unspecified),inactive
10,Cc1ccc2ccccc2c1COC(=O)c1nonc1N,inactive
11,Nc1ccc2oc(-c3ccccc3Cl)nc2c1,active
12,CCOC(=O)c1[nH]c2c(c1C)C(=O)CC(c1ccc(F)cc1)C2 (stereo unspecified),active
13,O=S(=O)(c1ccc2c(c1)nc(COc1ccc(Cl)cc1)n2CC1CCCO1)N1CCOCC1 (stereo unspecified),active
14,COC(=O)CSc1nnc(-c2ccncc2)o1,inactive
15,C/C(=N/NC(=O)c1cc(C(C)C)[nH]n1)c1cccs1,inactive
16,Fc1ccc(Cn2c(-c3cscn3)nc3ccccc32)c(Cl)c1,inactive
17,CCOc1ccc(-c2nc(-c3ccncc3)no2)cc1OCC,inactive
18,Cc1ccc(O)c(N=CC2=C(O)c3ccccc3C2=O)c1,inactive
19,CC(C)(C)S(=O)(=O)c1ccc2nc3c(n2c1)CCCC3,inactive
20,Cc1nn(Cc2nc(-c3cccs3)no2)c(C)c1Br,inactive
21,Cc1cc(C)nc(N2CCCC(C(=O)Nc3ccc4c(c3)OCCO4)C2)n1 (stereo unspecified),inactive
22,Cc1nc2nc(-c3cccs3)cn2nc1C,inactive
23,CCOC(=O)CSC1=C(C#N)C(c2ccc(C)o2)CC(=O)N1 (stereo unspecified),active
24,CN(C)S(=O)(=O)c1ccc2nc(NC(=O)c3cccs3)sc2c1,inactive
25,Cn1c(C(=O)N2CCN(Cc3ccccc3)CC2)cc2c(=O)n(C)c3ccccc3c21,inactive
26,Cc1c(NC(=O)c2ccccc2)c(=O)n(-c2ccccc2)n1C,inactive

row,SMILES,outcome
1,COc1cccc(-c2nc(-c3ccccc3)no2)c1,inactive
2,CN1CCN(CCCN2c3ccccc3Sc3ccc(C(F)(F)F)cc32)CC1,inactive
3,O=C(Nc1ccc(NC(=O)C2CCCCC2)cn1)c1ccco1,active
4,CS(=O)(=O)N1CCC(C(=O)N2CCc3ccccc3C2)CC1,inactive
5,CC1(C)CC(=O)C(C2C3=C(CC(C)(C)CC3=O)Oc3ccccc32)=C(O)C1 (stereo unspecified),inactive
6,O=C(Nc1nc2c(s1)CCCC2)c1ccc(Br)o1,inactive
7,CCc1ccc(OCc2nc(-c3ccccn3)no2)c(Br)c1,active
8,CC(=O)c1cnc2cc(-c3ccc(Cl)cc3)nn2c1C,inactive
9,CCCS(=O)(=O)C(=C(Nc1ccc(OC)cc1)Nc1ccc(OC)cc1)S(=O)(=O)CCC,inactive
10,OCCN1CCN(CCCN2c3ccccc3Sc3ccc(C(F)(F)F)cc32)CC1,active
11,Cc1ccc2cc3c(N)c(C(=O)N4CCOCC4)sc3nc2c1,inactive
12,COc1ccc(-c2nc(C#N)c(N3CCOCC3)o2)cc1OC,inactive
13,O=C(CN1CCN(c2ccccc2)CC1)Nc1c(C(=O)C2CC2)oc2ccccc12,inactive
14,CCOC(=O)C(C)Oc1cccc2c(=O)n(CC(=O)N3CCc4ccccc43)ccc12 (stereo unspecified),inactive
15,O=C(Nc1ccccc1C(=O)NCCCn1ccnc1)c1ccc(Cl)cc1Cl,inactive
16,COc1ccc2nc(NC(=O)C3COc4ccccc4O3)sc2c1 (stereo unspecified),inactive
17,COC(=O)c1ccc(OC(=O)c2ccco2)cc1,inactive
18,CCOc1cc(OCC)cc(C(=O)O)c1,inactive
19,Cc1cccc(CCNC(=O)C2CCC(=O)N2Cc2ccc(F)cc2)c1 (stereo unspecified),inactive
20,COc1ccc(-c2nc(-c3ccccc3)c(-c3cc([N+](=O)[O-])ccc3C)[nH]2)cc1O,inactive
21,CCOC(=O)Cn1cc(C(=O)OC)c2ccccc21,inactive
22,Cc1ccc2c(c1)-c1ccccc1S(=O)(=O)N2,inactive
23,Cc1nnc(SCC(=O)c2cc(C)n(C3CC3)c2C)s1,inactive
24,CC(=O)Nc1ccc(OCC(=O)c2ccc(C)cc2C)cc1,inactive
25,O=C(OCc1csc(-c2ccccc2)n1)c1cccs1,inactive
26,Cc1ccc(-c2nnc(-c3ccccc3)o2)cc1,inactive

row,SMILES,outcome
1,Nc1sc2c(c1C(=O)NC1CCS(=O)(=O)C1)CCCC2 (stereo unspecified),inactive
2,CCCn1c(N)c(C(=O)CSc2nc(C)cs2)c(=O)[nH]c1=O,inactive
3,c1ccc2nc(-c3nc4ccccc4o3)ccc2c1,active
4,CC1=CC(C)(C)N(S(=O)(=O)c2ccc(C)cc2)c2ccccc21,active
5,COc1ccc(NC(=O)CN(C2CCCCC2)S(C)(=O)=O)cc1OC,inactive
6,CC(C)(C)c1ccc(C2(C)NC(=O)N(CC(=O)Nc3ccc4c(c3)OCO4)C2=O)cc1 (stereo unspecified),inactive
7,Cc1[nH]nc2c1C(C1CC=CCC1)C(C#N)=C(N)O2 (stereo unspecified),active
8,COc1ccc(-c2nn(C)c3sc(C(=O)NCc4ccco4)cc23)cc1OC,inactive
9,CC(C)(C)Nc1nc(NCc2cccnc2)nc(N2CCOCC2)n1,inactive
10,COc1ccccc1OCCSc1nnnn1-c1ccc(C)cc1,inactive
11,COc1ccccc1NC(=O)CSc1nnnn1-c1ccc(C)cc1,inactive
12,Cc1cc(C)n(-c2nc3c(c(=O)[nH]c(=O)n3C)n2CCc2ccccc2)n1,inactive
13,COc1cc(C2C(C#N)=C(N)Oc3cc(C)oc(=O)c32)cc2c1OCO2 (stereo unspecified),inactive
14,Cn1ncc(N=Cc2ccc([N+](=O)[O-])cc2)c1C(=O)N1CCOCC1,inactive
15,S=C(Nc1ccccc1)c1ccccn1,inactive
16,O=C(NNC(=O)c1ccc(SCC2CCCO2)c([N+](=O)[O-])c1)c1ccc(F)cc1 (stereo unspecified),inactive
17,O=C1/C(=C\c2ccc3ccccc3c2)CCCc2ccccc21,inactive
18,CCC(=O)Nc1cccc(-c2nc3ccccc3o2)c1,inactive
19,CSc1cc(-c2ccccc2)n(Cc2ccccc2Cl)c(=O)c1C#N,active
20,Cc1ccc(-c2nc(=S)c3c(n2CC2CCCO2)CC(C)(C)OC3)cc1 (stereo unspecified),inactive
21,CCOc1ccc(-c2nc(-c3ccccc3)no2)cc1OCC,inactive
22,O=C(NC1CCCCC1)N(CCN1CCOCC1)Cc1cc2cc3c(cc2[nH]c1=O)OCCO3,inactive
23,COc1ccccc1NC(=O)CSc1nnc(-c2ccco2)o1,inactive
24,COc1ccc(C(=O)Nn2c(SCC(=O)NC3CCCC3)nc3ccccc3c2=O)cc1,inactive
